Results taken from PubChem BioAssay (NCATS).
Results filed as inconclusive are left out. The source made the active and inactive calls. Calls follow the shape of the dose curve; as a rule, active = well fitted curve in the direction sought with a large enough effect; inconclusive = small, poorly fitted or top-dose-only effect, or another doubt; inactive = no such curve, though single readings can be large; an effect the other way counts as inactive or inconclusive.

Assays:
MKL-2 = assay: qHTS assay to identify novel small-molecules to repurpose for Merkel cell carcinoma treatment (AID 1296009); details: MCC and control cell lines, CellTiter-Glo viability, 72 h; series mostly up to 46 µM; also: nearly all actives have a fitted effect of over 60% in size
Summary of the method: (§1)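 After compound transfer in DMSO, plates were kept 72 hr at 37 degree celsius. Luminescent ATP signal from CellTiter-Glo served as viability measure, normalized against DMSO and no-cell controls.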

NIH3T3 = assay: as above; details: MCC and control cell lines, CellTiter-Glo viability, 72 h; at 44.8 µM (top of the series) unless noted
Summary of the method: as §1

UISO = assay: as above; details: MCC and control cell lines, CellTiter-Glo viability, 72 h; series mostly up to 46 µM
Summary of the method: as §1

WaGa = assay: as above; details: MCC and control cell lines, CellTiter-Glo viability, 72 h; series mostly up to 46 µM
Summary of the method: as §1

C33A = assay: Primary qHTS to identify gynecologic anti-cancer compounds using libraries of approved drugs and bioactive compounds (AID 1345084); details: Gynecologic cancer cell panel viability, ATPlite luminescence, 48 h; series mostly up to 57.5 µM; also: nearly all actives have a fitted effect of over 55% in size
Summary of the method: (§2)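 Cells, 1,000 per well, plated 16 h, then exposed 48 h at 37 C to compounds. Viability by ATPlite luminescence after 15 min at room temperature.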

CAOV3 = assay: as above; details: Gynecologic cancer cell panel viability, ATPlite luminescence, 48 h; series mostly up to 57.5 µM
Summary of the method: as §2

CASKI = assay: as above; details: Gynecologic cancer cell panel viability, ATPlite luminescence, 48 h; series mostly up to 57.5 µM
Summary of the method: as §2

Es-2 = assay: as above; details: Gynecologic cancer cell panel viability, ATPlite luminescence, 48 h; series mostly up to 57.5 µM
Summary of the method: as §2

HeLa = assay: as above; details: Gynecologic cancer cell panel viability, ATPlite luminescence, 48 h; series mostly up to 57.5 µM
Summary of the method: as §2

Hek293T = assay: as above; details: Gynecologic cancer cell panel viability, ATPlite luminescence, 48 h, control line for the selectivity index; series mostly up to 57.5 µM
Summary of the method: as §2

Measured: activity change, negative = cytotoxicity
% is scaled to controls: 0 for no effect and ±100 for the full control effect.

NNc1nnc(NN)c2ccccc12
inactive: all assays above

COc1ccccc1OCC(O)CO (centres undefined)
inactive: all assays above

Cc1c(I)c(=O)n(-c2ccccc2)n1C
inactive: all assays above

Cc1ccsc1/C=C/C1=NCCCN1C
inactive: all assays above

CCN[C@H]1CN(CCCOC)S(=O)(=O)c2sc(S(N)(=O)=O)cc21
inactive: all assays above

O=C(O)CNC(=O)c1ccccc1I
inactive: all assays above

NC(=O)c1ccc([N+](=O)[O-])cc1Cl
inactive: all assays above

O=C(OOC(=O)c1ccccc1)c1ccccc1
inactive: all assays above

Nc1ncnc(Nc2ccccc2)n1
inactive: all assays above

O=S1(=O)OC(c2ccc(O)cc2)(c2ccc(O)cc2)c2ccccc21
inactive: all assays above

CC(CN(C)C)C(C)(O)Cc1ccc(Cl)cc1 (centres undefined)
inactive: all assays above

Cc1cc(C)nc(NS(=O)(=O)c2ccc(N)cc2)n1
inactive: all assays above

COC(=O)c1ccc(O)cc1
inactive: all assays above

CC(=O)OCC(COC(C)=O)OC(C)=O
inactive: all assays above

CCCCC1(COC(=O)CCC(=O)O)C(=O)N(c2ccccc2)N(c2ccccc2)C1=O
inactive: all assays above

CCCNC(C)C(=O)Nc1c(C)csc1C(=O)OC (centres undefined)
inactive: all assays above

Cc1cc(=O)[nH]c(=S)[nH]1
inactive: all assays above

CC(C)c1cc2c(cc1S(=O)(=O)O)[C@@]1(C)CCC[C@@](C)(C(=O)O)[C@@H]1CC2
inactive: all assays above

O=C(CCBr)N1CCN(C(=O)CCBr)CC1
inactive: all assays above

NS(=O)(=O)c1ccc(NC(=O)CCC(=O)O)cc1
inactive: all assays above

OC(CCN1CCCC1)(c1ccccc1)C1CCCCC1 (centres undefined)
inactive: all assays above

O=C(O)C(S)C(S)C(=O)O (centres undefined)
inactive: all assays above

CC[C@]12CCCN3CCc4c(n(c5ccccc45)[C@@](O)(C(=O)OC)C1)[C@@H]32
inactive: all assays above

CC(=O)N(CC(O)CN(C(C)=O)c1c(I)c(C(=O)NCC(O)CO)c(I)c(C(=O)NCC(O)CO)c1I)c1c(I)c(C(=O)NCC(O)CO)c(I)c(C(=O)NCC(O)CO)c1I (centres undefined)
inactive: all assays above

CCOC(=O)[C@H](CCc1ccccc1)N[C@@H](C)C(=O)N1CCC[C@H]1C(=O)O
inactive: all assays above

CCOC(N)=O
inactive: all assays above

O=c1[nH]c2cc(C(F)(F)F)c(N3CCOCC3)cc2n(CP(=O)(O)O)c1=O
inactive: all assays above

O=C(NCCCN1CCOCC1)c1ccc(Cl)cc1
inactive: all assays above

Cc1cccc(C(=O)O)c1O
not listed: Es-2 | HeLa | Hek293T
inactive: all other assays above

Cc1c(C)c2c(c(C)c1OC(=O)c1cccnc1)CC[C@@](C)(CCC[C@H](C)CCC[C@H](C)CCCC(C)C)O2
inactive: all assays above

O=C(O)Cn1c(C(=O)Nc2nc(-c3ccccc3Cl)cs2)cc2ccccc21
inactive: all assays above

CC1(C)[C@@H](OC(=O)CCC(=O)O)CC[C@]2(C)[C@H]3C(=O)C=C4[C@@H]5C[C@@](C)(C(=O)O)CC[C@]5(C)CC[C@@]4(C)[C@]3(C)CC[C@@H]12
inactive: all assays above

CCOC(=O)OC(C)OC(=O)[C@@H]1N2C(=O)[C@@H](NC(=O)[C@H](N)c3ccccc3)[C@H]2SC1(C)C (some centres undefined)
inactive: all assays above

CCCC(O)C(CC)CO (centres undefined)
inactive: all assays above

O=C(CN1CCNCC1)NC1CCCCC1
inactive: MKL-2 | NIH3T3 inactive; activator | UISO | WaGa | C33A | CAOV3 | CASKI | Es-2 | HeLa | Hek293T

CN1C(=O)CC(c2ccccc2)C1=O (centres undefined)
inactive: all assays above

C=CCN1C[C@H](C(=O)N(CCCN(C)C)C(=O)NCC)C[C@@H]2c3cccc4[nH]cc(c34)C[C@H]21
inactive: all assays above

COc1nccnc1NS(=O)(=O)c1ccc(N)cc1
inactive: all assays above

FC(F)(F)C(Cl)Br (centres undefined)
inactive: all assays above

CC(=O)Oc1cccc(O)c1
inactive: all assays above

CC(=O)N[C@H]1[C@H]([C@H](O)[C@H](O)CO)OC(C(=O)O)=C[C@@H]1N=C(N)N
inactive: all assays above

Cc1onc(-c2ccccc2)c1-c1ccc(S(N)(=O)=O)cc1
not listed: C33A
inactive: all other assays above

CC(=O)N(CC(O)CO)c1c(I)c(C(=O)NCC(O)CO)c(I)c(C(=O)NCC(O)CO)c1I (centres undefined)
inactive: all assays above

Cc1ncc(CO)c(CN)c1O
inactive: all assays above

C[N+](C)(C)CC(O)CC(=O)[O-] (centres undefined)
inactive: all assays above

c1ccc2[nH]ccc2c1
not listed: CAOV3
inactive: all other assays above

N[C@@H](Cc1ccc(O)cc1)C(=O)O
inactive: MKL-2 -20.6% [at 9.22 µM] | NIH3T3 inactive [at 9.27 µM] | UISO 19.3% [at 9.22 µM] | WaGa -2.96% [at 9.22 µM] | C33A 3.53% [at 11.6 µM] | CASKI 0.958% [at 11.6 µM] | Es-2 -4.06% [at 11.6 µM] | HeLa 11.2% [at 11.6 µM] | Hek293T 11.5% [at 11.6 µM]
